High-throughput results (PubChem)
Most compounds without a hit are left out; they make up all but 11% or so of the library.
HPGD inh: blocks human HPGD enzyme activity; purified HPGD, NADH fluorescence kinetic, PGE2 substrate; AID 894; hit rate 4.3% among 150,000; P15428; Potency, µM, hits mostly inhibitors
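NADH formation kinetics: reaction with 30 uM PGE2 and 1 mM NAD+ (final), 20 nM enzyme, Tris-HCl pH 8 with Tween 20, after 15 min compound preincubation at room temperature. Fluorescence change, last versus first of five reads.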
ALDH1A1 block: blocks purified human ALDH1A1 activity. Purified ALDH1A1, NADH fluorescence, propionaldehyde substrate. Potency, µM (doses to about 75.3 µM), most hits filed as inhibitors. hit rate 7.3% among 220,000
Target sequence (P00352 whole entry, looked up): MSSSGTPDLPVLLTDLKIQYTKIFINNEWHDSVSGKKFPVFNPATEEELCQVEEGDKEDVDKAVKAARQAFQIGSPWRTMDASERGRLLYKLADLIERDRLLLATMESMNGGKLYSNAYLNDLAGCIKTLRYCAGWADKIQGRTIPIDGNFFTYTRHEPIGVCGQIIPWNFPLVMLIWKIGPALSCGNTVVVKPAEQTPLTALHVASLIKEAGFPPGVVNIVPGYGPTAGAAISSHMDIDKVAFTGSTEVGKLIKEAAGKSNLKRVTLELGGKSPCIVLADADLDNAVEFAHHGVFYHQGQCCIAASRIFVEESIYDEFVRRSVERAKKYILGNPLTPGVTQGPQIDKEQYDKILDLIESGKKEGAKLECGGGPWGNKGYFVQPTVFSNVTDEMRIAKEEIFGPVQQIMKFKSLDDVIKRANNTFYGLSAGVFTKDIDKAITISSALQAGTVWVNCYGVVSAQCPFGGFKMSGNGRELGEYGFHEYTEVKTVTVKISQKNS
PNC inhibitor: perinucleolar compartment assembly inhibition | PC3M PTB-GFP, PNC prevalence imaging, 16 h; stronger effect = lower value | activity change (PNC), negative = inhibition, % at 10 µM | hit rate 3.1% among 140,000;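 active = readout at or below -70, meaning at least 70% loss of cells showing the perinucleolar compartment, a nuclear body marking cancer cells; inconclusive = readout between -30 and a set limit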
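Read-out is percentage of cells bearing a perinucleolar compartment, from automated 20x imaging of fixed, Hoechst-stained PC3M PTB-GFP cells. Cells were seeded 4 h, then exposed 16 h to compound (23 nl of library stock) in duplicate plates.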
Numbers stand for hits; – = inactive; ? = inconclusive; · = no result shown; [ ] = another dose, or the depositor's remark. Unless noted, calls come from the whole dose curve; as a rule, active = well fitted inhibition curve with a large enough effect (not every such curve was filed as active); inconclusive = small, poorly fitted or top-dose-only effect, or another doubt; inactive = no such curve, though single readings can be large or run the other way.

SMILES	HPGD inh	ALDH1A1 block	PNC inhibitor
CC1(C)Cc2ccccc2C(CSc2ccccc2C(=O)O)=N1	·	39.8µM	·
O=C(CCCCn1c(=O)c2ccccc2n(Cc2ccccc2)c1=O)NC1CCN(Cc2ccccc2)CC1	·	–	·
S=c1[nH]nc(-c2ccccc2)o1	?	?	–
O=C(CN(C(=O)c1ccccc1Cl)N1C(=O)C2C3C=CC(C3)C2C1=O)c1cccs1 (stereo not given)	·	–	·
C/C(=N/NC(=S)Nc1cccc(C)c1)c1cccc([N+](=O)[O-])c1	·	8.9µM	·
COC(=O)c1cccc(C23CC4(C2)[C@H](CN(C)[C@@H]4c2ccccc2)C3c2ccc(Cl)nc2)c1 (stereo not given in full)	–	–	·
Cc1ccc2nc(NC(=O)c3ccc(NS(=O)(=O)c4cccs4)cc3)sc2c1	?	?	–
CCSc1nnc(NC(=O)c2c(-c3ccccc3Cl)noc2C)s1	–	11µM	–
CC1(C)CC(=O)C(C(C2=C(O)CC(C)(C)CC2=O)c2cccs2)C(=O)C1 (stereo not given)	·	–	–
Cc1ccc(O)c(-c2cc(-c3cccc(F)c3)n[nH]2)c1	16µM	–	–
C/C(=N\NC(=O)C(=O)Nc1cccc(Cl)c1C)c1ccncc1	–	–	–
CCOC(=O)N1CCN(c2cc3[nH]c(=S)[nH]c3cc2F)CC1	?	?	-91
CCOC(=O)N1CCN(Cc2nc3c(c(=O)[nH]c(=O)n3C)n2Cc2cc(C)ccc2C)CC1	–	?	–
CC(=O)CC(C)(C)S(=O)(=O)c1ccc(Oc2ccc(S(=O)(=O)C(C)(C)CC(C)=O)cc2)cc1	–	8.9µM	–
CCn1c(Cc2cccc3ccccc23)nnc1SCC(=O)Nc1nccs1	–	–	-100.0
Cc1ccc2nc(C3CCCN3Cc3nc(CCC(C)C)no3)[nH]c2c1 (stereo not given)	·	–	·
N#C/C(=C\N1CCNC1=S)C(=O)c1ccc2ccccc2c1	–	?	·
Cc1ccc(/C=N\NC(=O)C2CC(=O)N(c3ccccc3)C2)o1 (stereo not given)	·	–	·
O=C(CCn1cnnn1)Nc1cccc(F)c1	·	–	·
NC(=O)COC(=O)c1cccnc1Nc1ccccc1F	·	11.2µM	·
CCc1ccccc1NC(=O)N[C@H](C(=O)O)C(C)CC (stereo not given in full)	–	–	–
O=C1c2ccccc2-c2c1cccc2C(=O)N1CCN(C(=O)c2ccco2)CC1	–	16µM	–
COc1ccccc1NC(=S)NCc1cccnc1	–	–	?
Cc1ccc(/C=N\NC(=O)C2CN(S(=O)(=O)c3ccccc3)CCN2S(=O)(=O)c2ccccc2)cc1 (stereo not given)	–	–	–
Cc1ccc(/C=N\NC(=O)C2COc3cc4ccccc4cc3O2)o1 (stereo not given)	14µM	?	–
SMILES	HPGD inh	ALDH1A1 block	PNC inhibitor
Cc1nnc(SCC(=O)Nc2ccc3c(c2)OCCO3)s1	–	–	–
O=C(NCc1ccccc1F)c1cccs1	?	–	–
N#Cc1c(NC(=O)C2C3C=CC(C3)C2C(=O)O)sc2c1CCCCC2 (stereo not given)	·	13µM	·
COCCCNC(=O)C1CCC(CNS(=O)(=O)c2ccc(C)cc2)CC1 (stereo not given)	·	11.2µM	·
CCN(CC(=O)NC(c1ccccc1)c1ccccc1)Cc1nc2ccccc2c(=O)[nH]1	–	18µM	–
CCOC(=O)c1c(NC(=O)CCc2ccc(CC)o2)sc(C)c1C	?	?	–
CCc1cc(C(=O)N2CCCC(CNS(=O)(=O)c3cccs3)C2)n(C)n1 (stereo not given)	·	5µM	·
CC(=O)Nc1ccc(C(=O)NNC(=O)Cc2ccccc2)cc1	·	–	·
O=C(O)CCSc1nnc(COc2cccc3ccccc23)n1-c1cccc(Cl)c1	·	–	·
N#C[C@H](C(=O)O)C(c1c(Cl)cccc1Cl)[C@H](C#N)C(=O)O	–	–[13.5 µM]	·
Cc1cc(N)c2cc(OCCOc3ccc4nc(C)cc(N)c4c3)ccc2n1	–	?	·
Cc1ccc(C)n1-c1ccc(C(=O)N2CCOCC2)cc1	?	?	–
COc1ccc(C(=O)C[n+]2ccc(-c3nnc4n3CCC4)cc2)cc1	–	?	?
CC(=O)c1cccc(CN2CCCC(C(=O)c3ccc4c(c3)OCO4)C2)c1 (stereo not given)	·	28µM	·
CCOC(=O)c1ccc(NC(=O)CSc2nnc(CNc3ccc(OC)cc3)n2C)cc1	–	13µM	–
CCc1ccc(N(C(=O)c2snc(C(N)=O)c2N)C(C(=O)NCCC(C)C)c2c[nH]c3ccccc23)cc1 (stereo not given)	–	–	–
O=C(C1=C(O)C(=O)N(Cc2cccnc2)C1c1ccccn1)c1cccs1 (stereo not given)	·	–	·
CCOC(=O)C1=C(N)Oc2c(oc(CO)cc2=O)C1c1ccc(F)cc1 (stereo not given)	–	–	-100
COc1ccc(C2=NN(CC(=O)NCc3ccco3)C(=O)CC2)cc1	–	?	–
O=C1/C(=C/c2ccco2)Oc2c1ccc(O)c2CN1CCCCC1	?	?	–
Cc1cc(NS(=O)(=O)c2ccccc2)cc(Cl)c1O	–	7.1µM	–
CC(=O)c1c(C)nn(CC(O)COc2ccc3ccccc3c2)c1C (stereo not given)	·	–	·
